Hit rate of the full screen: of about 320,000 compounds, about 7,600 (2.4%) were called active. Where a call stands in place of a potency, no number is given. Roughly 3% stayed inconclusive and do not appear here. Calls come from the whole dose curve; as a rule, active = well fitted activation curve with a large enough effect; inconclusive = small, poorly fitted or top-dose-only effect; inactive = no such curve, though single readings can be large or run the other way. Many of the other results were omitted from the sample, so actives are more common in it than they were.
test: qHTS Assay for NPC1 Promoter Activators; conditions: Huh7 NPC1 promoter luciferase reporter, 24 h; series mostly up to 9.22 µM; note: nearly all actives have a fitted effect of over 60% in size;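 for activation: reporter is driven by a mutant NPC1 promoter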
Summary of the method: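 Stable NPC1-promoter luciferase Huh7 line; cpd (DMSO) 24 h, 37 °C, 5% CO2; Amplite luciferase reagent 10 min RT; luminescence readout. qHTS format.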
Potency is the fitted concentration of half-maximal effect.

SMILES	Potency
CCC(=O)c1cn(CCOc2ccccc2OC)c2ccccc12	inactive
O=C(Cc1cccs1)Nc1ccc([N+](=O)[O-])cc1	inactive
CCN(CC(=O)NCc1cccs1)C(=O)/C=C/c1ccc(C)cc1	inactive
CN(Cc1cccs1)C(=O)CN1C(=O)c2ccccc2S1(=O)=O	inactive
CC(C)c1ccc(S(=O)(=O)N2CCN(C(C)C(=O)NC3CCCC3)CC2)cc1 (configuration not stated)	inactive
O=C(NCCCN1CCN(c2ccc(F)cc2)CC1)Nc1ccc([N+](=O)[O-])cc1	inactive
CC1Cc2ccccc2N1S(=O)(=O)c1cccc(C(=O)NCC(c2ccco2)N2CCCC2)c1 (configuration not stated)	inactive
Cc1ccc(S(=O)(=O)N2CCCCC2)cc1NC(=O)c1cccnc1	inactive
O=C(Nc1ccc(NC(=O)c2cccs2)cc1)c1ccc2ccccc2c1	inactive
O=C(COC(=O)c1c(Cl)cccc1Cl)Nc1cccc(S(=O)(=O)NC2=NCCCCC2)c1	inactive
O=C(CSc1nnc2n1CCCN2)c1ccccc1	inactive
N#CC(=C1CCCC1)c1nc(-c2ccc(Cl)cc2)cs1	2510 nM (active)
O=S(=O)(NC1CCN(S(=O)(=O)c2ccc3c(c2)OCCO3)CC1)c1c(F)cccc1F	inactive
CCOC(=O)CSc1nnc(CNc2nc(-c3ccccc3)cs2)n1C	inactive
CCOc1ccc(C(=O)NCC(=O)N2CCN(c3ccc(C(F)(F)F)cn3)CC2)cc1	inactive
C=CCSc1ccc(S(=O)(=O)N2CCN(C)CC2)cn1	inactive
COc1ccc(CCNC(=O)COc2ccc3c(c2)OCO3)cc1	inactive
CN(CC(=O)Nc1ccc(Cl)cc1)C(=O)c1ccc(COc2ccccc2)cc1	inactive
Cc1ccccc1OCC(=O)Nc1ccc(N2CCN(C(=O)C(C)C)CC2)c(Cl)c1	inactive
Cc1cc(C#N)c(SCC(N)=O)nc1-c1ccc(F)cc1	inactive
Cc1cc(C(=O)CSc2nc(N)cc(=O)[nH]2)c(C)n1-c1cccc(F)c1	inactive
O=C(COC(=O)c1ccccc1Br)Nc1nnc(-c2ccccc2)o1	inactive

SMILES	Potency
O=C(Nc1cccc(Cl)c1)Nc1nnc(-c2ccccc2)o1	inactive
COc1cc(C(=O)OCc2ccc([N+](=O)[O-])cc2)cc(OC)c1OC	inactive
CCOC(=O)c1cn[nH]c1NC(=S)Nc1ccccc1	2820 nM (active)
C[C@H](OC(=O)n1ccnc1)[C@@H]1O[C@@]2(C)CCC[C@@H]1O2	inactive
CCC(=O)Nc1ccc(C(=O)NNC(=O)c2ccc(Cl)cc2)cc1	inactive
COc1ccc(NS(=O)(=O)c2ccc3oc(SCC(N)=O)nc3c2)cc1	inactive
COc1cccc(C(=O)OCC(=O)c2[nH]c(C)c(C(C)=O)c2C)c1	inactive
COCCN(C(=O)CSCc1ccc(C)cc1)c1c(N)n(CC(C)C)c(=O)[nH]c1=O	inactive
COc1ccc(/C=N/OCC(=O)N(Cc2ccccc2)c2ccccc2C(=O)O)cc1	inactive
Cc1ccc(NC(=O)Cn2c(C)csc2=O)cc1	inactive
O=S(=O)(c1cccc(S(=O)(=O)N2CCC(n3nnc4ccccc43)CC2)c1)N1CCCCC1	inactive
Cc1cccc(-c2nc3ccc(C(=O)NCCN4CCN(C)CC4)cc3nc2-c2cccc(C)c2)c1	inactive
CCOc1cccc(/C=C/c2ccc3ccccc3n2)c1OC(C)=O	631 nM (active)
CC(C)c1cc(C(N)=O)c(NC(=O)c2cccc(COc3ccc(Br)cc3)c2)s1	2820 nM (active)
Cc1ccccc1-c1cc(C(=O)NCC2CC2)n(CC2CC(c3cccnc3)=NO2)n1 (configuration not stated)	inactive
Cc1ccc(Cc2nc(-c3cccc(C)c3)no2)cc1	2820 nM (active)
Cc1ccc(-c2csc(NC3OC(=O)c4ccccc43)n2)cc1 (configuration not stated)	inactive
C=CCNC(=O)c1ccc2c3n(nc2c1)-c1ccc(C)cc1CO3	501 nM (active)
O=C(COC(=O)c1ccccc1)c1ccc2c(c1)OCCO2	316 nM (active)
CCC(C)N(C(=O)CSc1ncnc2c1cnn2-c1ccccc1)C1CCS(=O)(=O)C1 (configuration not stated)	inactive
Cn1c(CCN2CCCCCC2)nc2cc(NC(=O)Nc3ccccc3)ccc21	4470 nM (active)
O=C(COC(=O)c1cccc(Cl)c1)NC1CCCCCCC1	inactive

SMILES	Potency
Cc1cccc(C(=O)NCC(=O)OCC(=O)N(C)CC(=O)Nc2ccccc2Cl)c1	inactive
N#Cc1c(NC(=O)C2CCCO2)sc2c1CCCCC2 (configuration not stated)	3550 nM (active)
CCN(c1ccccc1)S(=O)(=O)c1cccc(C(=O)NCc2ccccc2CN2CCOCC2)c1	inactive
Cn1c(NC(=O)c2ccc3c(c2)OCO3)cc(=O)n(C)c1=O	inactive
CCNc1nc(NCC)nc(N/N=C/c2ccc(O)c(OC)c2)n1	inactive
O=C(NCC#CCSc1nnc(-c2cccc3ccccc23)o1)c1cccs1	inactive
COc1ccc2oc(=O)c(C(=O)N3CCCC3)cc2c1	inactive
COc1ccc(S(=O)(=O)N2CCN(CC(=O)N3c4ccccc4CC3C)CC2)cc1OC (configuration not stated)	inactive
CCOc1ccc(NC(=O)CN(C)C(=O)Cn2c(=O)cnc3ccccc32)cc1OCC	inactive
c1csc(-c2nc(-c3ccncc3)no2)c1	3160 nM (active)
O=C(Nc1ccncc1)c1ccc([N+](=O)[O-])cc1Cl	inactive
O=C(Nc1cccc([N+](=O)[O-])c1)c1ccc2c(c1)OCO2	inactive
CC1CCCCC1NC(=O)NC(=O)COC(=O)C1=NN(c2ccccc2)C(=O)CC1 (configuration not stated)	inactive
CCOc1cccc(/C(O)=C2/C(=O)C(=O)N(CCOC)C2c2ccncc2)c1 (configuration not stated)	inactive
CC(C)N(C(=O)CN1CCN(S(=O)(=O)c2ccc(Br)s2)CC1)C(C)C	inactive
O=C(CSc1nnc(-c2ccco2)n1-c1ccccc1)NCCc1ccccc1	inactive
CCCc1nnc(NC(=O)c2cc(OC)cc(OC)c2)s1	inactive
CN(CCOc1ccccc1)C(=O)c1cc(-c2ccco2)nc2ccccc12	inactive
CCCCSc1nnc(-c2ccc(NC(=O)CC)cc2)n1C	inactive
CC1CCN(C(=O)CCNC(=O)c2ccccc2)CC1	inactive
COc1ccc2c(C)cc(SCC(=O)NCC3CCCO3)nc2c1 (configuration not stated)	inactive
Cc1cccc(Nc2nnc(SCC(=O)c3c(N)n(C4CC4)c(=O)[nH]c3=O)s2)c1C	inactive

SMILES	Potency
Cc1nnc(NC(=O)c2ccc3nccnc3c2)s1	inactive
Cc1cccc(S(=O)(=O)CC(=O)Nc2nc(-c3ccccc3)cs2)c1	inactive
O=C(Nc1ccc(C(=O)N2CCCCC2)cc1)c1cccc([N+](=O)[O-])c1	inactive
Brc1ccc(-c2noc(-c3ccccc3)n2)o1	2240 nM (active)
Cc1ccc(C)c(C(=O)COC(=O)Cn2[nH]c(=O)c3ccccc3c2=O)c1	inactive
CCc1noc(C)c1C(=O)Nc1nc2ccc(OC)cc2s1	inactive
CCc1ccc(NC(=O)Cn2nnc(C(=O)NCc3ccc4c(c3)OCO4)c2N)cc1	inactive
CCOc1ccc(Nc2nc(Cl)nc(N3CCN(c4ccc(OC)cc4)CC3)n2)cc1	inactive
Cc1ccc(NC(=O)Nc2ccccc2)c(Br)c1	3550 nM (active)
O=C(Nc1nc2cc3c(cc2s1)OCCO3)c1cccc(S(=O)(=O)N2CCOCC2)c1	inactive
COc1cc(OC)cc(-c2nnc(N(C)C(=O)c3ccncc3)s2)c1	inactive
CN(CC(=O)Nc1ccc(Cl)cc1)CC(=O)Nc1cccc2ccccc12	inactive
CCOc1ccc(NC(=S)N2CCC(NC(=O)c3ccccc3)CC2)cc1	inactive
O=C(CSc1nc2[nH]c(=O)[nH]c(=O)c2s1)Nc1cccc(F)c1	inactive
O=C(CSc1ccccc1)Nc1cccc(S(=O)(=O)N2CCCCC2)c1	inactive
Cc1ccc(C(=O)NNc2ncnc3ccccc23)cc1	3160 nM (active)
COc1ccc(C(=O)Nc2ccc(F)cc2F)cc1	3160 nM (active)
CCCCSc1nnc(-c2ccc(C)cc2)o1	794 nM (active)
CCCC(=O)Nc1ccc2c(c1)nc(CCNC(=O)c1ccco1)n2C	inactive
CCCCN(C(=O)c1nn(C)c(=O)c2ccccc12)c1c(N)n(CCC)c(=O)[nH]c1=O	inactive
Cc1ccc(C(=O)CN2C(=O)NC3(CCOc4ccccc43)C2=O)s1 (configuration not stated)	inactive
CCOc1cc(CN2CCN(C(=O)CC(C)C)CC2)ccc1OC	inactive

SMILES	Potency
CC(=O)Nc1cccc(C(=O)OCC(=O)NCc2cc(C)c(O)c(C)c2)c1	inactive
COc1nc(N(C)C)nc(N2CC(=O)N(CCNS(=O)(=O)c3ccc(C)cc3)C2=N)n1	inactive
Cc1cc(C)cc(NC(=O)N2CCCCCCC2)c1	inactive
COc1ccc2[nH]cc(CCN3C(=O)c4ccc(C(=O)O)cc4C3=O)c2c1	3550 nM (active)
O=C(CSc1nnc(-c2ccc([N+](=O)[O-])cc2)o1)Nc1ccccn1	708 nM (active)
CCN(CC)S(=O)(=O)c1ccc2[nH]c(=O)cc(C(=O)N(C)C3CCS(=O)(=O)C3)c2c1 (configuration not stated)	inactive
O=C(c1cc(-c2ccc(Cl)cc2)on1)N1CCN(c2ccccc2)CC1	inactive
C[C@H](NC(=O)c1[nH]cnc1C(=O)Nc1nccs1)c1ccccc1	inactive
O=C(NCCC1=CCCCC1)C1CCN(Cc2cnn(-c3ccccc3)c2-n2cccc2)CC1	inactive
CC(c1ccccn1)N(C)C(=O)c1ccc2nc(Cc3cccc(Cl)c3)oc2c1 (configuration not stated)	3980 nM (active)
COc1cccc(-c2nc3cc(C)ccc3o2)c1	3160 nM (active)
CCC(=O)Nc1ccc(C(=O)Nc2cccc(OC)c2)cc1	inactive
O=C(CCc1nc(-c2ccccc2)no1)Nc1cccc(C(=O)NC2CC2)c1	inactive
CCOc1ccc(NC(=O)CN(C)C(=O)Cc2sc(C)nc2-c2ccc(F)cc2)cc1OCC	inactive
COc1ccc(-c2nnc(SC(C)C(=O)NC3CC3)o2)cc1 (configuration not stated)	inactive
CN(C)S(=O)(=O)c1ccc2oc(SCC(=O)Nc3ccccc3F)nc2c1	3160 nM (active)
Cc1nc(C)c(-c2csc(NCCc3ccccc3)n2)s1	inactive
O=C(O)c1cccc(S(=O)(=O)N2CC=C(c3ccccc3)CC2)c1	inactive
O=C(Nc1ccon1)c1sc2ccccc2c1Cl	3980 nM (active)

Source: PubChem BioAssay AID485313 (National Center for Advancing Translational Sciences (NCATS), 2010)
